Laboratory results reported in PubChem BioAssay (EPA / NIEHS).
Records with an inconclusive call do not appear. Calls of active or inactive are those of the source. The calls were made as follows, unless noted: active = hit-call score of the fitted dose curve at least 0.9, where 1 is the maximum; inconclusive = response in the unintended direction; inactive = score below 0.9.

Biological target: Retinoic acid receptor RXR-alpha (Homo sapiens) (UniProt P19793)
Assay: OT_NURR1_NURR1RXRa_1440: Odyssey Thera (OT) 24-hour HEK293T Protein Complementation Assay for Nurr1/retinoid X receptor (RXR) (AID 2283386)
Settings: not given
Method in brief: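 Interaction of Nurr1 with RXRα brings fused reporter fragments together in human HEK293T cells, restoring a functional reporter. Fluorescence intensity is measured 24 h after chemical treatment, and values are analysed in the positive direction against DMSO.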

Retinoic acid receptor RXR-alpha (Homo sapiens), sequence (P19793 whole entry, looked up): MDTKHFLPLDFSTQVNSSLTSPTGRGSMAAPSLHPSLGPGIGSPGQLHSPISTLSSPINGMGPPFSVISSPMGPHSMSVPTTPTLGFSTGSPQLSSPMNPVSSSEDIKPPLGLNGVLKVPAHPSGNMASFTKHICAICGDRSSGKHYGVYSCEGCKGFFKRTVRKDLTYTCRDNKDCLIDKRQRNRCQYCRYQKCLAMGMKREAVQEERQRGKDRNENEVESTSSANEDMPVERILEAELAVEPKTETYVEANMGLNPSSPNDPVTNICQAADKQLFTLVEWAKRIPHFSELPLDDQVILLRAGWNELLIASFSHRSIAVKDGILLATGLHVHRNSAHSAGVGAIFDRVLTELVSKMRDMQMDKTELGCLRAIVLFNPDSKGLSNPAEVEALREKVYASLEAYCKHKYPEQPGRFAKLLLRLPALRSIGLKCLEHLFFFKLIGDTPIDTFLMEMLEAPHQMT

SMILES	outcome	AC50
CCOP(O)OCC	inactive	
Nc1cc(Cl)cc(Cl)c1	inactive	
[CH3][Sn]([CH3])([Cl])[Cl]		82.1 µM (active)
CC(Cc1ccc(C(C)(C)C)cc1)CN1C[C@@H](C)O[C@@H](C)C1 (some centres not stated)		81 µM (active)
CN(C)C(=O)C(c1ccccc1)c1ccccc1	inactive	
O=P(O)(Oc1ccccc1)Oc1ccccc1	inactive	
CC1CCCC1.[C-]#[O+].[C-]#[O+].[C-]#[O+].[Mn]	inactive	
CCC(=O)c1ccc(Cl)cc1	inactive	
Oc1cc(Cl)ccc1Cl	inactive	

Biological target: Peroxisome proliferator-activated receptor gamma (Homo sapiens) (UniProt P37231)
Assay: OT_PPARg_PPARgSRC1_1440: Odyssey Thera (OT) 24-hour Protein-Complementation Assay for Peroxisome Proliferator-activated Receptor Gamma/ SRC-1 Co-activator (AID 2283388);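 also: nuclear to cytoplasmic ratio of reconstituted Venus YFP fluorescence in fixed imaged cells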
Settings: not given
Method in brief: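 Transient HEK293T, YFP fragments 1-158/159-239 (mutant IFP1/IFP2) fused to PPARg/SRC-1; 24 h dosing; fix 4% formaldehyde, Draq5; Opera imaging 488/635 nm; N/C ratio, gain vs DMSO.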

Peroxisome proliferator-activated receptor gamma (Homo sapiens), sequence (P37231 whole entry, looked up): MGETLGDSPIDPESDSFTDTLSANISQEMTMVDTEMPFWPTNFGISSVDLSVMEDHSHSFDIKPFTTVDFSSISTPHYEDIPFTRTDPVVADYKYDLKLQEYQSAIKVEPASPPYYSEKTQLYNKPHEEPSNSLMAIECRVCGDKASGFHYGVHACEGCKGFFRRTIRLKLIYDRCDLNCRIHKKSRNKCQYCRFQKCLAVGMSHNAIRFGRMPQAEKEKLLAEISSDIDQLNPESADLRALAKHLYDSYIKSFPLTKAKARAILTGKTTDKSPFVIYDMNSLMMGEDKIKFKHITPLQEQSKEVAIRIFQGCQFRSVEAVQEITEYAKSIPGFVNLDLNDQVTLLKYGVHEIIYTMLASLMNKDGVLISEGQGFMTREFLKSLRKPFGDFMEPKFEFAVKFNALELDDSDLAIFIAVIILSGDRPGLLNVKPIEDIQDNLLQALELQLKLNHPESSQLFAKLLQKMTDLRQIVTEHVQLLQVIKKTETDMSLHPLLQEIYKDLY

SMILES	outcome
CCOP(O)OCC	inactive
Nc1cc(Cl)cc(Cl)c1	inactive
[CH3][Sn]([CH3])([Cl])[Cl]	inactive
CCc1cccc(C)c1N(C(=O)CCl)[C@@H](C)COC	inactive
CC(Cc1ccc(C(C)(C)C)cc1)CN1C[C@@H](C)O[C@@H](C)C1 (some centres not stated)	inactive
CN(C)C(=O)C(c1ccccc1)c1ccccc1	inactive
O=P(O)(Oc1ccccc1)Oc1ccccc1	inactive
CC1CCCC1.[C-]#[O+].[C-]#[O+].[C-]#[O+].[Mn]	inactive
CCC(=O)c1ccc(Cl)cc1	inactive
O=CNC(N1CCN(C(NC=O)C(Cl)(Cl)Cl)CC1)C(Cl)(Cl)Cl (configuration not stated)	inactive
Oc1cc(Cl)ccc1Cl	inactive

Read-out: not listed separately
Assay: CEETOX_H295R_11DCORT: CeeTox H295R High-throughput Steroidogenesis Assay for 11-Deoxycortisol (11DCORT) (AID 2283432; active = hit-call score of the fitted dose curve at least 0.9, where 1 is the maximum; inactive = score below 0.9;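 as to AC50: 11-deoxycortisol secreted into the medium measured by LC-MS/MS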)
Settings: actives raise or lower the signal
Method in brief: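 Human adrenal H295R cells were prestimulated with 10 uM forskolin for 48 h, then exposed to test chemical (0.1% DMSO final) for 48 h. Medium 11-deoxycortisol was quantified by MTBE extraction and HPLC-MS/MS; bidirectional fitting relative to DMSO.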

SMILES	AC50	outcome
CC(Cc1ccc(C(C)(C)C)cc1)CN1C[C@@H](C)O[C@@H](C)C1 (some centres not stated)	13.8 µM (active)	
O=CNC(N1CCN(C(NC=O)C(Cl)(Cl)Cl)CC1)C(Cl)(Cl)Cl (configuration not stated)	50 µM (active)	
Oc1cc(Cl)ccc1Cl		inactive

Read-out: not listed separately
Assay: CEETOX_H295R_OHPREG: CeeTox H295R High-throughput Steroidogenesis Assay for OH-Pregnenolone (OHPREG) (AID 2283434; active = hit-call score of the fitted dose curve at least 0.9, where 1 is the maximum; inactive = score below 0.9)
Settings: actives raise or lower the signal
Method in brief: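 H295R cells pre-stimulated 48 h with 10 uM forskolin, then exposed 48 h to chemical in 0.1% DMSO. 17alpha-hydroxypregnenolone in medium quantified by MTBE extraction and HPLC-MS/MS; bidirectional fit versus DMSO, viability checked by MTT.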

SMILES	AC50	outcome
CC(Cc1ccc(C(C)(C)C)cc1)CN1C[C@@H](C)O[C@@H](C)C1 (some centres not stated)	0.0454 µM (active)	
O=CNC(N1CCN(C(NC=O)C(Cl)(Cl)Cl)CC1)C(Cl)(Cl)Cl (configuration not stated)		inactive
Oc1cc(Cl)ccc1Cl		inactive

Read-out: not listed separately
Assay: CEETOX_H295R_OHPROG: CeeTox H295R High-throughput Steroidogenesis Assay for OH-Progesterone (OHPROG) (AID 2283435; active = hit-call score of the fitted dose curve at least 0.9, where 1 is the maximum; inactive = score below 0.9;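 as to AC50: 17alpha-hydroxyprogesterone secreted into medium measured by HPLC-MS/MS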)
Settings: actives raise or lower the signal
Method in brief: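 H295R, 10 uM forskolin prestim 48 h; cmpd in 0.1% DMSO 48 h; medium MTBE-extracted, HPLC-MS/MS for OH-progesterone; 7-pt std curve; bidirectional fit vs DMSO; MTT viability, chemicals diluted until viability >/=70%.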

SMILES	AC50	outcome
CC(Cc1ccc(C(C)(C)C)cc1)CN1C[C@@H](C)O[C@@H](C)C1 (some centres not stated)	0.316 µM (active)	
O=CNC(N1CCN(C(NC=O)C(Cl)(Cl)Cl)CC1)C(Cl)(Cl)Cl (configuration not stated)		inactive
Oc1cc(Cl)ccc1Cl	25.8 µM (active)	

Read-out: not listed separately
Assay: CEETOX_H295R_CORTIC: CeeTox H295R High-throughput Steroidogenesis Assay for Corticosterone (CORTIC) (AID 2283437; active = hit-call score of the fitted dose curve at least 0.9, where 1 is the maximum; inactive = score below 0.9;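 also: corticosterone secreted into medium quantified by mass spectrometry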)
Settings: actives raise or lower the signal
Method in brief: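 H295R adrenal cells prestimulated 48 hours with 10 uM forskolin, then exposed 48 hours to chemical in 0.1% DMSO. Corticosterone in medium measured by HPLC-MS/MS after MTBE extraction; MTT viability in the same wells; bidirectional fit versus DMSO.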

SMILES	outcome
CC(Cc1ccc(C(C)(C)C)cc1)CN1C[C@@H](C)O[C@@H](C)C1 (some centres not stated)	inactive
O=CNC(N1CCN(C(NC=O)C(Cl)(Cl)Cl)CC1)C(Cl)(Cl)Cl (configuration not stated)	inactive
Oc1cc(Cl)ccc1Cl	inactive
